# From paper PMC8384837, “Expanding the binding specificity for RNA recognition by a PUF domain”
# What was measured:
# Test in all cases: yeast three-hybrid, YBZ-1, SC-Leu-His + 0.5 mM 3-AT, 4 days
# Details in all cases: tags: N-Gal4 AD-HA kept; label: inside an RPR1-promoter hybrid RNA with tandem MS2 sites; ssRNA
# PUM1 PUF domain R4-GNT = PUM1 PUF domain R4-GNT (Homo sapiens, UniProt Q14671 828-1176, N971G;H972N;Q975T)
# How it was run: (§1)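 Pumilio-1 PUF domain libraries, randomized (NNK) at the three base-contacting residues of each repeat, were co-expressed with matching RNA elements from a centromeric plasmid in strain YBZ-1 (LexA–MS2 coat fusion, HIS3 reporter). Transformants were plated on SC-Leu (input) and SC-Leu-His + 0.5 mM 3-AT (selection) for four days, and repeat regions were PCR-amplified and Illumina-sequenced. The interaction score is the log2 change in variant frequency from input to selection, with pseudocount 1 where absent.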
# PUM1 PUF domain R4-PYS = PUM1 PUF domain R4-PYS (Homo sapiens, UniProt Q14671 828-1176, N971P;H972Y;Q975S)
# How it was run: as §1
# PUM1 PUF domain R4-DFL = PUM1 PUF domain R4-DFL (Homo sapiens, UniProt Q14671 828-1176, N971D;H972F;Q975L)
# How it was run: as §1
# PUM1 PUF domain R3-VYP = PUM1 PUF domain R3-VYP (Homo sapiens, UniProt Q14671 828-1176, C935V;R936Y;Q939P)
# How it was run: as §1
# PUM1 PUF domain R3-LSK = PUM1 PUF domain R3-LSK (Homo sapiens, UniProt Q14671 828-1176, C935L;R936S;Q939K)
# How it was run: as §1
# PUM1 PUF domain R3-PHH = PUM1 PUF domain R3-PHH (Homo sapiens, UniProt Q14671 828-1176, C935P;R936H;Q939H)
# How it was run: as §1
# PUM1 PUF domain R4-DWI = PUM1 PUF domain R4-DWI (Homo sapiens, UniProt Q14671 828-1176, N971D;H972W;Q975I)
# How it was run: as §1
# PUM1 PUF domain R6-SWG = target: T1, PUM1 PUF domain R6-SWG (Homo sapiens, UniProt Q14671 828-1176, N1043S;Y1044W;Q1047G)
# T1 sequence: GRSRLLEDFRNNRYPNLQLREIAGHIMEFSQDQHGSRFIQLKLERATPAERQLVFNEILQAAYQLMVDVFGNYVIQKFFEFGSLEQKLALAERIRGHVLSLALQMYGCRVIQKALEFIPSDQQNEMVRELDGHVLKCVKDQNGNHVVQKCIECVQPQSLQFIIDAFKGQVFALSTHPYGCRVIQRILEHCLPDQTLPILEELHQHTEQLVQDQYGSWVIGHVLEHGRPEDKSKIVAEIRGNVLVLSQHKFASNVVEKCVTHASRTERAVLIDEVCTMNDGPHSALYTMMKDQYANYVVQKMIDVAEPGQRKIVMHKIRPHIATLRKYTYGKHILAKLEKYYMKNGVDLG
# How it was run: as §1
# PUM1 PUF domain R1-YGR = PUM1 PUF domain R1-YGR (Homo sapiens, UniProt Q14671 828-1176, S863Y;R864G;Q867R)
# How it was run: as §1
# PUM1 PUF domain R1-RCT = PUM1 PUF domain R1-RCT (Homo sapiens, UniProt Q14671 828-1176, S863R;R864C;Q867T)
# How it was run: as §1
# PUM1 PUF domain R7-RCC = PUM1 PUF domain R7-RCC (Homo sapiens, UniProt Q14671 828-1176, S1079R;N1080C;E1083C)
# How it was run: as §1
# PUM1 PUF domain R1-RSE = PUM1 PUF domain R1-RSE (Homo sapiens, UniProt Q14671 828-1176, S863R;R864S;Q867E)
# How it was run: as §1
# PUM1 PUF domain R8-GYR = PUM1 PUF domain R8-GYR (Homo sapiens, UniProt Q14671 828-1176, N1122G;Q1126R)
# How it was run: as §1
# PUM1 PUF domain R8-RHW = PUM1 PUF domain R8-RHW (Homo sapiens, UniProt Q14671 828-1176, N1122R;Y1123H;Q1126W)
# How it was run: as §1
# PUM1 PUF domain R8-KRK = PUM1 PUF domain R8-KRK (Homo sapiens, UniProt Q14671 828-1176, N1122K;Y1123R;Q1126K)
# How it was run: as §1
# PUM1 PUF domain R2-PWL = PUM1 PUF domain R2-PWL (Homo sapiens, UniProt Q14671 828-1176, N899P;Y900W;Q903L)
# How it was run: as §1
# PUM1 PUF domain R3-AIR = PUM1 PUF domain R3-AIR (Homo sapiens, UniProt Q14671 828-1176, C935A;R936I;Q939R)
# How it was run: as §1
# PUM1 PUF domain R5-SRM = PUM1 PUF domain R5-SRM (Homo sapiens, UniProt Q14671 828-1176, C1007S;Q1011M)
# How it was run: as §1
# PUM1 PUF domain R7-DNV = PUM1 PUF domain R7-DNV (Homo sapiens, UniProt Q14671 828-1176, S1079D;E1083V)
# How it was run: as §1
# PUM1 PUF domain R7-RSW = PUM1 PUF domain R7-RSW (Homo sapiens, UniProt Q14671 828-1176, S1079R;N1080S;E1083W)
# How it was run: as §1
sequence,measurement,setting,value
GGCUAGAACUAGUGGAUCCCCCGGCGCCCGGCGGCUCGAGCCCGGGUAAGUGUAUAUAGUCUGCAUGCCGCCGGGCGCCAUGCCUGCAGGUCGACUCUAGAAAACAUG,binding signal,PUM1 PUF domain R4-GNT,3.55 log2 enrichment (interaction score)
same,binding signal,PUM1 PUF domain R4-PYS,5.95 log2 enrichment (interaction score)
same,binding signal,PUM1 PUF domain R4-DFL,2.93 log2 enrichment (interaction score)
GGCUAGAACUAGUGGAUCCCCCGGCGCCCGGCGGCUCGAGCCCGGGUAAGUGUAAUUAGUCUGCAUGCCGCCGGGCGCCAUGCCUGCAGGUCGACUCUAGAAAACAUG,binding signal,PUM1 PUF domain R3-VYP,2.9 log2 enrichment (interaction score)
same,binding signal,PUM1 PUF domain R3-LSK,5.2 log2 enrichment (interaction score)
same,binding signal,PUM1 PUF domain R3-PHH,2.2 log2 enrichment (interaction score)
GGCUAGAACUAGUGGAUCCCCCGGCGCCCGGCGGCUCGAGCCCGGGUAAGUGUACAUAGUCUGCAUGCCGCCGGGCGCCAUGCCUGCAGGUCGACUCUAGAAAACAUG,binding signal,PUM1 PUF domain R4-DWI,5.64 log2 enrichment (interaction score)
same,binding signal,PUM1 PUF domain R4-GNT,0.59 log2 enrichment (interaction score)
same,binding signal,PUM1 PUF domain R4-PYS,5.7 log2 enrichment (interaction score)
GGCUAGAACUAGUGGAUCCCCCGGCGCCCGGCGGCUCGAGCCCGGGUAAGUGAAAAUAGUCUGCAUGCCGCCGGGCGCCAUGCCUGCAGGUCGACUCUAGAAAACAUG,binding signal,PUM1 PUF domain R6-SWG,1.35 log2 enrichment (interaction score)
GGCUAGAACUAGUGGAUCCCCCGGCGCCCGGCGGCUCGAGCCCGGGUAAGUGUAAAUUGUCUGCAUGCCGCCGGGCGCCAUGCCUGCAGGUCGACUCUAGAAAACAUG,binding signal,PUM1 PUF domain R1-YGR,6.42 log2 enrichment (interaction score)
same,binding signal,PUM1 PUF domain R1-RCT,4.25 log2 enrichment (interaction score)
GGCUAGAACUAGUGGAUCCCCCGGCGCCCGGCGGCUCGAGCCCGGGUAAGUCUAAAUAGUCUGCAUGCCGCCGGGCGCCAUGCCUGCAGGUCGACUCUAGAAAACAUG,binding signal,PUM1 PUF domain R7-RCC,2.43 log2 enrichment (interaction score)
GGCUAGAACUAGUGGAUCCCCCGGCGCCCGGCGGCUCGAGCCCGGGUAAGUGUAAAUCGUCUGCAUGCCGCCGGGCGCCAUGCCUGCAGGUCGACUCUAGAAAACAUG,binding signal,PUM1 PUF domain R1-RSE,2.49 log2 enrichment (interaction score)
same,binding signal,PUM1 PUF domain R1-YGR,5.61 log2 enrichment (interaction score)
GGCUAGAACUAGUGGAUCCCCCGGCGCCCGGCGGCUCGAGCCCGGGUAAGCGUAAAUAGUCUGCAUGCCGCCGGGCGCCAUGCCUGCAGGUCGACUCUAGAAAACAUG,binding signal,PUM1 PUF domain R8-GYR,5.09 log2 enrichment (interaction score)
same,binding signal,PUM1 PUF domain R8-RHW,4.05 log2 enrichment (interaction score)
same,binding signal,PUM1 PUF domain R8-KRK,4.95 log2 enrichment (interaction score)
GGCUAGAACUAGUGGAUCCCCCGGCGCCCGGCGGCUCGAGCCCGGGUAAGUGUAAAUGGUCUGCAUGCCGCCGGGCGCCAUGCCUGCAGGUCGACUCUAGAAAACAUG,binding signal,PUM1 PUF domain R1-RSE,0.71 log2 enrichment (interaction score)
same,binding signal,PUM1 PUF domain R1-YGR,2.18 log2 enrichment (interaction score)
same,binding signal,PUM1 PUF domain R1-RCT,3.84 log2 enrichment (interaction score)
GGCUAGAACUAGUGGAUCCCCCGGCGCCCGGCGGCUCGAGCCCGGGUAAGUGUAAAGAGUCUGCAUGCCGCCGGGCGCCAUGCCUGCAGGUCGACUCUAGAAAACAUG,binding signal,PUM1 PUF domain R2-PWL,6.99 log2 enrichment (interaction score)
GGCUAGAACUAGUGGAUCCCCCGGCGCCCGGCGGCUCGAGCCCGGGUAAGUGUAAGUAGUCUGCAUGCCGCCGGGCGCCAUGCCUGCAGGUCGACUCUAGAAAACAUG,binding signal,PUM1 PUF domain R3-AIR,2.87 log2 enrichment (interaction score)
same,binding signal,PUM1 PUF domain R3-LSK,6.88 log2 enrichment (interaction score)
GGCUAGAACUAGUGGAUCCCCCGGCGCCCGGCGGCUCGAGCCCGGGUAAGUGUGAAUAGUCUGCAUGCCGCCGGGCGCCAUGCCUGCAGGUCGACUCUAGAAAACAUG,binding signal,PUM1 PUF domain R5-SRM,1.99 log2 enrichment (interaction score)
GGCUAGAACUAGUGGAUCCCCCGGCGCCCGGCGGCUCGAGCCCGGGUAAGUUUAAAUAGUCUGCAUGCCGCCGGGCGCCAUGCCUGCAGGUCGACUCUAGAAAACAUG,binding signal,PUM1 PUF domain R7-DNV,3.87 log2 enrichment (interaction score)
same,binding signal,PUM1 PUF domain R7-RSW,2.57 log2 enrichment (interaction score)
GGCUAGAACUAGUGGAUCCCCCGGCGCCCGGCGGCUCGAGCCCGGGUAAGUGUAAAUAGUCUGCAUGCCGCCGGGCGCCAUGCCUGCAGGUCGACUCUAGAAAACAUG,binding signal,PUM1 PUF domain R4-DWI,6.41 log2 enrichment (interaction score)
same,binding signal,PUM1 PUF domain R3-VYP,5.74 log2 enrichment (interaction score)
same,binding signal,PUM1 PUF domain R6-SWG,4.18 log2 enrichment (interaction score)
same,binding signal,PUM1 PUF domain R5-SRM,2.84 log2 enrichment (interaction score)
same,binding signal,PUM1 PUF domain R8-GYR,5.16 log2 enrichment (interaction score)
same,binding signal,PUM1 PUF domain R4-DFL,5.04 log2 enrichment (interaction score)
same,binding signal,PUM1 PUF domain R3-PHH,4.19 log2 enrichment (interaction score)
same,binding signal,PUM1 PUF domain R8-RHW,2.9 log2 enrichment (interaction score)
same,binding signal,PUM1 PUF domain R8-KRK,3.65 log2 enrichment (interaction score)
